Assay results published in PubChem BioAssay (Tox21).
Results filed as inconclusive are left out. A call without a number means that no potency is given here. Values without a mark were called inactive. Activity calls are given as the source filed them. Unless noted, the call rests on the fitted dose curve.

What was measured:
[1] = qHTS assay to identify small molecule antagonists of the vitamin D receptor (VDR) signaling pathway - cell viability counter screen (AID 743225; active means well fitted curve in the direction sought with a large enough effect in the repeat runs; an effect the other way counts as inactive or inconclusive; further: nearly all actives have a fitted effect of over 50% in size)
Outline: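 Cytotoxicity counter screen read by CellTiter-Glo luminescence (30 min, room temperature) in the same wells as the VDR-bla antagonist readout. HEK 293T VDR-UAS-bla cells had 16 h at 37C with compound and 3 nM (final) 1-alpha,25-dihydroxyvitamin D3, then 2 h with FRET substrate.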

[2] = qHTS assay to identify small molecule agonists of the NFkB signaling pathway (AID 1159509; active means well fitted curve in the direction sought with a large enough effect in the signal ratio in the repeat runs, not every such curve was filed as active; the % refers to the signal ratio; further: series mostly up to about 61 µM)
Outline: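 NFkB-bla ME-180 cells with a beta-lactamase reporter under an NF-kB response element were plated overnight, treated with compounds in DMSO for 5 hr at 37 C, then loaded with FRET substrate for 1.5 hr at room temperature.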

[3] = qHTS assay to identify small molecule agonists of the NFkB signaling pathway - cell viability counter screen (AID 1159515); further: nearly all actives have a fitted effect of over 55% in size; further: potency means the concentration at half of the fitted maximal effect
Outline: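 NFkB-bla ME-180 cells, 2,000/well, plated overnight at 37 C; compound added for 5 hr at 37 C. Viability read in the same wells as the bla reporter, by CellTiter-Glo luminescence after 30 min at room temperature.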

[4] = qHTS assay to identify small molecule agonists of the endoplasmic reticulum stress response signaling pathway - cell viability counter screen (AID 1159517); further: nearly all actives have a fitted effect of over 50% in size; further: potency means the concentration at half of the fitted maximal effect
Outline: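 Counter-screen wells were identical to the reporter wells. Cells were plated at 1,500 per well and dosed for 5 hr, then read for luminescence 30 min after CellTiter-Glo addition.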

[5] = qHTS assay to identify small molecule antagonists of the retinoid-related orphan receptor gamma (ROR-gamma) signaling pathway - cell viability counter screen (AID 1159520; active means well fitted curve in the direction sought with a large enough effect in the repeat runs; an effect the other way counts as inactive or inconclusive; further: nearly all actives have a fitted effect of over 50% in size)
Outline: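 Tet-on ROR gamma CHO cells were given compounds for 2 hr, then doxycycline hyclate at 1 uM final, and incubated 16 hr at 37 C. Viability was measured as ATP content by CellTiter-Glo luminescence.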

[6] = target: Nuclear receptor ROR-gamma (Homo sapiens) (UniProt P51449); experiment: qHTS assay to identify small molecule antagonists of the retinoid-related orphan receptor gamma (ROR-gamma) signaling pathway (AID 1159521; active means well fitted curve in the direction sought with a large enough effect in the repeat runs; an effect the other way counts as inactive or inconclusive; further: nearly all actives have a fitted effect of over 50% in size; further: potency means the concentration at half of the fitted maximal effect)
Outline: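 Antagonist read-out: drop in luminescence (ONE-Glo) from an RORE-LUC reporter in CHO cells with doxycycline-inducible ROR-gamma; 2 hr compound pretreatment, 1 uM doxycycline, 16 hr incubation at 37 C.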

[7] = qHTS assay to identify small molecule agonists of the AP-1 signaling pathway - cell viability counter screen (AID 1159525); further: nearly all actives have a fitted effect of over 55% in size
Outline: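 AP-1-bla ME-180 cells in Opti-MEM with 0.5% dialyzed FBS, compound exposure 5 h at 37 C in 15-point titration. Viability read in the same wells as ATP content by CellTiter-Glo luminescence, normalised to tetra-n-octylammonium bromide and DMSO controls.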

[8] = qHTS assay to identify small molecule agonists of the AP-1 signaling pathway (AID 1159526)
[9] = target: Retinoic acid receptor RXR-alpha (Homo sapiens) (UniProt P19793); experiment: qHTS assay to identify small molecule agonists of the RXR signaling pathway (AID 1159527); further: nearly all actives have a fitted effect of over 35% in size; further: potency means the concentration at half of the fitted maximal effect
Chain of Retinoic acid receptor RXR-alpha (Homo sapiens) (P19793 whole entry, looked up): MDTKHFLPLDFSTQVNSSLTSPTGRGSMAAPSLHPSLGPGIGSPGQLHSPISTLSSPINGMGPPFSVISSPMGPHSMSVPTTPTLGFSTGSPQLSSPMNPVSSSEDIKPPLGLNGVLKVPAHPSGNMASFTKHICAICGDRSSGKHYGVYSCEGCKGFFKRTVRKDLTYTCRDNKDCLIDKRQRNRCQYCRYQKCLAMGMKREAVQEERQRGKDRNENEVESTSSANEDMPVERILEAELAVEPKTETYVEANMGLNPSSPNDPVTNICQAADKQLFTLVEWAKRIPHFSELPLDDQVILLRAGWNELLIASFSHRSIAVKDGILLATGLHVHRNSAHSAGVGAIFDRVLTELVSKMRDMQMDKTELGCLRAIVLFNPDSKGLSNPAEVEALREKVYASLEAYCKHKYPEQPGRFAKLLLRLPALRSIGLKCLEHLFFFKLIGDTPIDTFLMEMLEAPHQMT
Outline: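 Agonist-mode beta-lactamase reporter assay: HEK 293T RXR-alpha-UAS-bla cells treated 16 hr at 37 C with compounds, 9-cis retinoic acid as positive control. LiveBLAzer FRET substrate, 405 nm excitation, 460/530 nm emission.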

[10] = qHTS assay to identify small molecule agonists of the endoplasmic reticulum stress response signaling pathway (AID 1159516; active means well fitted activation curve with a large enough effect in the signal ratio in the repeat runs, not every such curve was filed as active; the % refers to the signal ratio)
Outline: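 CellSensor ESRE-bla HeLa cells, 1,500 per well, plated overnight, then exposed to compounds for 5 hr at 37 C. Beta-lactamase reporter read with LiveBLAzer B/G FRET substrate after 2 hr at room temperature, 405 nm excitation, 460 and 530 nm emission.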

| Compound | Potency [1] | outcome [2] | Potency [3] | Potency [4] | Potency [5] | Potency [6] | Potency [7] | outcome [8] | Potency [9] | Potency [10] |
| --- | --- | --- | --- | --- | --- | --- | --- | --- | --- | --- |
| COC1CCC=CO1 (stereo unspecified) | inactive | inactive | inactive | 55.3 µM (active) | inactive | inactive | inactive | inactive | inactive |  |
| COc1ccc(N)c([N+](=O)[O-])c1 | inactive | inactive | inactive | inactive | inactive | inactive | inactive | inactive | inactive |  |
| CNc1c2c(nn1C)CCCC2 | inactive | inactive | inactive | inactive | inactive | inactive | inactive | inactive | inactive |  |
| Nc1c(Cl)cc(Cl)cc1[N+](=O)[O-] | inactive | inactive | inactive |  |  |  | inactive | inactive | inactive | inactive |
| CC1CCCC(=O)C1=O (stereo unspecified) | inactive | inactive | inactive | inactive | inactive | inactive | inactive | inactive | inactive |  |
| Cc1oc(=O)oc1COC(=O)[C@@H]1N2C(=O)[C@@H](NC(=O)[C@H](N)c3ccccc3)[C@H]2SC1(C)C | inactive | inactive | inactive | inactive | inactive | inactive | inactive | inactive | inactive |  |
| O=C1c2ccccc2C(=O)c2c(O)ccc(O)c21 |  | inactive | inactive | inactive | inactive | inactive | inactive | inactive | inactive |  |
| Cc1ccc2nc(N)[nH]c(=O)c2c1Sc1ccncc1 | inactive | inactive | inactive | inactive | inactive | inactive | inactive | inactive | inactive |  |
| CCCOC(=O)c1c(Cl)c(Cl)c(Cl)c(Cl)c1C(=O)OCCC |  | inactive | inactive |  |  |  | inactive |  | inactive | inactive |
| CC(=O)OCCC(C)CC(C)(C)C (stereo unspecified) | inactive | inactive | inactive | inactive | inactive | inactive | inactive | inactive | 11 µM (active) |  |
| NC(=O)c1ccccc1[N+](=O)[O-] | inactive | inactive | inactive | inactive | inactive | inactive | inactive | inactive | inactive |  |
| CCCCOC(=O)CCCCC(=O)OCCCC | inactive | inactive | inactive | inactive | inactive | inactive | inactive | inactive |  |  |
| CCC(=O)OCc1ccc(OC)cc1 |  | inactive | inactive | inactive | inactive | inactive | inactive | inactive |  |  |
| CC(C)C(O)C(C)(C)CO (stereo unspecified) | inactive | inactive | inactive |  |  | 22.4 µM (active) |  |  |  | inactive |
| Nc1ccc(N=Nc2ccc(N)cc2)cc1 | inactive | inactive | inactive | inactive | inactive | inactive | inactive | inactive | inactive |  |
| FC(F)(F)C(F)(F)C(F)(F)C(F)(F)CCI |  | inactive | inactive | inactive | inactive | inactive | inactive | inactive | inactive |  |
| CC(C)OC(=O)c1ccccc1C(=O)OC(C)C | inactive | inactive | inactive | inactive | inactive | inactive | inactive | inactive | inactive |  |
| CCN(CC)c1cccc(O)c1 | inactive | inactive | inactive | inactive | inactive | inactive | inactive | inactive | inactive |  |
| CCCCOCCOC(=O)c1cccnc1 | inactive | inactive | inactive | inactive | inactive | inactive | inactive | inactive | inactive |  |
| COc1cc(NCc2ccc3nc(N)nc(N)c3c2C)cc(OC)c1OC |  | inactive | inactive | inactive | inactive | inactive | inactive | inactive |  |  |
| O=C(O)c1cc(Cl)cc(Cl)c1O | inactive | inactive | inactive |  |  |  | inactive | inactive | inactive | inactive |
| CN(C)CC/C=C1\c2ccccc2Sc2ccc(Cl)cc21 |  | inactive | inactive |  |  |  | inactive |  |  | inactive |
| CC(=O)NCCO | inactive | inactive | inactive | inactive | inactive | inactive | inactive | inactive | inactive |  |
| O=C(O)c1ccc(O)cc1O | inactive | inactive | inactive | inactive | inactive | inactive | inactive | inactive | inactive |  |
| CC(CCc1ccc(O)cc1)NCCc1ccc(O)c(O)c1 (stereo unspecified) | inactive | inactive | inactive | inactive | inactive | inactive | inactive | inactive | inactive |  |
| N[C@@H](Cc1cc(I)c(O)c(I)c1)C(=O)O | inactive | inactive | inactive | inactive | inactive | inactive | inactive | inactive | inactive |  |
| C=Cc1ccc(OC(C)=O)cc1 | inactive | inactive | inactive | inactive | inactive | inactive | inactive | inactive | inactive |  |

| Compound | Potency [1] | outcome [2] | Potency [3] | Potency [4] | Potency [5] | Potency [6] | Potency [7] | outcome [8] | Potency [9] | Potency [10] |
| --- | --- | --- | --- | --- | --- | --- | --- | --- | --- | --- |
| COc1ccc2nc(S(=O)Cc3ncc(C)c(OC)c3C)[nH]c2c1 (stereo unspecified) | inactive | inactive | inactive | inactive | inactive | inactive | inactive | inactive | inactive |  |
| CCCCC(CC)COS(=O)(=O)O (stereo unspecified) | inactive | inactive | inactive | inactive | inactive | inactive | inactive | inactive | inactive |  |
| Oc1cccc2[nH]ccc12 | inactive | inactive | inactive | inactive | inactive | inactive | inactive | inactive | inactive |  |
| CCOC(=O)N1CCC(Nc2ccc(Cl)cc2N)CC1 | inactive | inactive | inactive | inactive | inactive | inactive | inactive | inactive | inactive |  |
| CCCCCCCCCCCCCOS(=O)(=O)O |  | inactive | 54.9 µM (active) |  |  | inactive |  |  | inactive | inactive |
| COc1cc(NC(C)CCCN)c2ncccc2c1 (stereo unspecified) | inactive | inactive | inactive | inactive | inactive | inactive | inactive | inactive |  |  |
| O=C(O)CNC(=O)c1ccccc1I | inactive | inactive | inactive | inactive | inactive | inactive | inactive | inactive | inactive |  |
| CCN(CC)C(=O)N1CCN(C)CC1 | inactive | inactive | inactive | inactive | inactive | inactive |  | inactive | inactive |  |
| CC/C=C\C/C=C\C/C=C\CCCCCCCC(=O)OCC |  | inactive | inactive | inactive | inactive | inactive |  | inactive |  |  |
| O=[N+]([O-])C1(Br)COCOC1 | inactive | inactive | inactive | inactive |  | 24.3 µM (active) | inactive | inactive |  |  |
| COc1cc(S(=O)(=O)Nc2ccccc2)c(OC)cc1N |  | inactive | inactive | inactive | inactive | inactive |  | inactive | inactive |  |
| O=C(O)CCC(=O)c1ccc(-c2ccccc2)cc1 | inactive | inactive | inactive | inactive |  | inactive | inactive | inactive |  |  |
| Cc1cc(CCC(=O)OCCOCCOCCOC(=O)CCc2cc(C)c(O)c(C(C)(C)C)c2)cc(C(C)(C)C)c1O |  | inactive | inactive | inactive | inactive | inactive |  | inactive | inactive |  |
| Cc1ccccc1S(N)(=O)=O | inactive | inactive | inactive | inactive | inactive | inactive |  | inactive | inactive |  |
| CC1=CC[C@@]23C[C@@H]1C(C)(C)[C@@H]2CC[C@H]3C | inactive | inactive | inactive | inactive | inactive | inactive |  | inactive | inactive |  |
| Cc1ccc(NC(=O)N(C)C)cc1NC(=O)N(C)C | inactive | inactive | inactive | inactive |  | inactive | inactive | inactive | inactive |  |
| COC(=O)c1sccc1S(N)(=O)=O | inactive | inactive | inactive | inactive | inactive | inactive |  | inactive | inactive |  |
| CCCCC[C@H](O)/C=C/[C@H]1[C@H](O)CC(=O)[C@@H]1C/C=C\CCCC(=O)O | inactive | inactive | inactive | inactive | inactive | inactive | inactive | inactive |  |  |
| CC(=O)c1ccc[nH]1 | inactive | inactive | inactive | inactive | inactive | inactive | inactive | inactive |  |  |
| CC(C)(C)NCC(O)COc1cccc2c1C[C@H](O)[C@H](O)C2 (stereo partly specified) | inactive | inactive | inactive | inactive | inactive | inactive |  | inactive | inactive |  |
| CCCC(=O)OC(=O)CCC | inactive | inactive | inactive | inactive | inactive | inactive |  | inactive |  |  |
| C1=CCC2CC=CC2C1 (stereo unspecified) | inactive | inactive | inactive | inactive |  | inactive |  | inactive | inactive |  |
| CSSc1ccoc1C | inactive | inactive | inactive | inactive | inactive | inactive |  | inactive | inactive |  |
| COc1cc(NS(=O)(=O)c2ccc(N)cc2)nc(C)n1 | inactive | inactive | inactive | inactive |  | inactive | inactive | inactive | inactive |  |
| O=C(O)c1cccc(C[C@@H]2COc3ccc(OCc4nc5cc(F)ccc5s4)cc3[C@@H]2O)c1 | inactive | inactive | inactive | inactive | inactive | inactive | inactive | inactive |  |  |
| CC1C(C)(C)C2=C(C(=O)CCC2)C1(C)C (stereo unspecified) | inactive | inactive | inactive | inactive | inactive | inactive | inactive |  | inactive |  |
